High-throughput results from PubChem BioAssay.
In the library only some 27% were active in any assay of this set; here they are far more common.
CYP2C19 act: human CYP2C19 activators, primary screen, biochemical, luminescence; Cytochrome P450 2C19 (Homo sapiens), P33261; recombinant CYP2C19, luciferin-H EGE luminescence; active compounds read high; 0 = fully inhibited enzyme, 1 = untreated enzyme; activation factor at 5 µM; 96,000 tested, under 10 active; AID 1025, 2008;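 active = activation factor of at least 2 at 5 µM in the primary screen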;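 note: 0 = wells with 2.5 mM tranylcypromine and 1 = vehicle-only wells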
Pyk2 oligo antag: antagonists of Pyk2 self-association, primary screen, Q293 cells, FERM NanoBiT luminescence, HTS; active compounds read low; Protein-tyrosine kinase 2-beta (Homo sapiens), Q14289; z-score (the deposit names both 25 µM and 10 µM); 0.83% of 99,000 active;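 active = Z-score of -3 or lower, scaled per plate to the spread of control and sample wells; inactive = z-score above -3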;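 note: negative z-score means lost luminescence so less FERM oligomerization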
Cav32 inh: Cav3.2 calcium influx blockers – cell-based, Fluo-4 calcium fluorescence, FDSS, MLSMR library, primary screen | Voltage-dependent T-type calcium channel subunit alpha-1H (Homo sapiens), O95180 | Cav3.2-expressing cells; active compounds read low | B-score at 10 µM | 4% of 100,000 active | AID 449739, 2010;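 active = single-dose well whose peak fluorescence ratio is a statistical outlier from its plate by either plate-standardised score or position-corrected B-score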
CYP2C19 inh: blockers of cytochrome P450 2C19 activity – biochemical, luminescence, ADME assay, primary screen. CYP2C19 Supersomes, luciferin-H EGE luminescence, 30 min. inhibition, % at 5 µM. 21% of 96,000 active. AID 778, 2007;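 active = CYP2C19 inhibition above a set limit at 5 µM in the primary screen, cut at about 50% in these data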;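 note: plate controls were negative control wells for no effect and 2.5 mM tranylcypromine positive control for full effect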
CYP2C9 inh: blockers of cytochrome P450 2C9 activity – biochemical, luminescence, ADME assay, primary screen. CYP2C9 Supersomes, luciferin-H conversion. inhibition, % at 5 µM. 20% of 96,000 active. AID 777, 2007;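 active = blocking of liver enzyme CYP2C9 beyond about 50% at 5 µM, limit read from the data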
Target sequence (P11712 whole entry, looked up): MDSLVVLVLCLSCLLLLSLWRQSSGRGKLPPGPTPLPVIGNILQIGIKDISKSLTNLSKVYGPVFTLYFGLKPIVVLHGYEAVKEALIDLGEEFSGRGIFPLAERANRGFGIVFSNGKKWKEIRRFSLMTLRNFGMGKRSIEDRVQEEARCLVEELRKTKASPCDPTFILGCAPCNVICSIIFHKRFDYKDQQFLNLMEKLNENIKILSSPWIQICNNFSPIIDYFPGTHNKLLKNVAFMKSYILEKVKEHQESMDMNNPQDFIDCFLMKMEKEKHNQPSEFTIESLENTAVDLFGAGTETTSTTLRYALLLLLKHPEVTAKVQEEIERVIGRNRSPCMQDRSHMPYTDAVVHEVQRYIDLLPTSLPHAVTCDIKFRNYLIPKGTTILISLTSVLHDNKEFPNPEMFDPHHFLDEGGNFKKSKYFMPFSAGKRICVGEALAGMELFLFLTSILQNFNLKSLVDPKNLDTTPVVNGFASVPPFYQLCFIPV
CYP2C9 activ: human CYP2C9 activators, primary screen, biochemical, luminescence. activation factor at 5 µM. AID 1024, 2008. recombinant CYP2C9, luciferin-H conversion; active compounds read high; factor 1 = untreated enzyme, 0 = blocked. Cytochrome P450 2C9 (Homo sapiens), P11712. 1.4% of 96,000 active;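 active = activation factor of 2 or more for CYP2C9 at a 5 µM dose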;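 note: 0 = sulfaphenazole-blocked wells and 1 = vehicle-only wells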
* hit, by the source's call; · = no result shown.

SMILES | CYP2C19 act | Pyk2 oligo antag | Cav32 inh | CYP2C19 inh | CYP2C9 inh | CYP2C9 activ
Nc1nc2n(n1)C(c1ccccc1)CC(c1ccc(F)cc1)N2 (stereo not drawn) | 0 | · | -0.17 | 98* | 93* | 0.1
c1ccc(CC2CCN(Cc3nc(-c4ccccc4)no3)CC2)cc1 | 0.9 | -0.06 | -0.6 | 14 | 10 | 0.9
c1cncc(-c2noc(C34CC5CC(CC(C5)C3)C4)n2)c1 | 0.2 | 0.53 | -1.2 | 83* | 37 | 0.6
CC1CCN(C(=S)c2cn(Cc3ccc(F)cc3)c3ccccc23)CC1 | 0.6 | -1 | -2 | 38 | 20 | 0.8
O=C(Cn1cnc2ccccc2c1=O)N1CCN(Cc2ccccc2)CC1 | 1.1 | 1.1 | 0.13 | -5 | 3 | 1
CCSc1nnc(CCNC(=O)OC(C)(C)C)o1 | 1.1 | 0.48 | 0.38 | -11 | 12 | 0.9
CCn1c(SCC(=O)NNC(=O)c2ccccc2)nnc1-c1ccncc1 | 1.1 | 0.62 | 0.26 | -13 | -8 | 1.1
CN1CCN(C(=O)c2ccc(N(Cc3ccc(Cl)cc3)S(C)(=O)=O)cc2)CC1 | 0.8 | -0.78 | -0.8 | 24 | 22 | 0.8
O=C(O)c1cc(/C=N\O)ccc1OCc1ccccc1 | 0.9 | 0.43 | 2 | 11 | 0 | 1
CN1CCN(/C(=N\S(=O)(=O)c2ccc(F)cc2)c2ccccc2)CC1 | 1.1 | 2.4 | · | -9 | -19 | 1.2
CCOC(=O)/C(C#N)=C\c1ccc(OCC(=O)Nc2ccc(C)cc2C)c(OC)c1 | 0.2 | -0.21 | 0.067 | 78* | 27 | 0.7
O=C1c2cnc3nc(SCc4cccc(Cl)c4)nn3c2CC2c3ccccc3CCN12 (stereo not drawn) | 1.1 | -0.78 | -3.7 | -8 | 46 | 0.5
Cc1cc(NC(=O)C2CCCCC2)n(-c2nc3ccccc3[nH]2)n1 | 0.7 | -0.54 | -0.38 | 31 | 71* | 0.3
CC(=O)N1CCCc2cc(S(=O)(=O)NCCC3=CCCCC3)ccc21 | 0.5 | 0.37 | -0.077 | 53* | 11 | 0.9
CC(=O)N(Cc1ccccc1)c1ncc2c(n1)c(=O)c(C#N)c1ccccn12 | 1.1 | 0.24 | 0.15 | -7 | -27 | 1.3
COc1cc(CNC(=O)c2ccc3c(c2)S(=O)(=O)c2ccccc2C3=O)cc(OC)c1 | · | · | 1.2 | · | · | ·
CS(=O)(=O)N1CC(C(=O)NC2CC2)Oc2ccc(Cl)cc21 (stereo not drawn) | 0.5 | -0.38 | 0.46 | 46 | 29 | 0.7
Cc1ccccc1CN1C(=O)Nc2ccccc2C(=O)N1C(C)(C)C | 0.8 | -1.5 | 0.28 | 18 | 1 | 1
C=CCNC(=O)c1onc(CSc2ccc(F)cc2)c1C(=O)NCCOC | 0 | · | 1.5 | 98* | 22 | 0.8
CC(C)NS(=O)(=O)c1ccc(CCC(=O)Nc2ccc3c(c2)OCO3)cc1 | 0.5 | -0.13 | 1.2 | 48 | 52* | 0.5
COCCSc1nnc(NC(=O)C2CCCCC2)s1 | 0.7 | 0.01 | 1.5 | 26 | 24 | 0.8
CCCC1S/C(=N/N=C/c2ccc(OC)cc2)N(Cc2ccccc2)C1=O (stereo not drawn) | 1 | 0.26 | -3.6* | 3 | -1 | 1
CCN(CC)S(=O)(=O)c1cccc(C(=O)N[C@H](C(=O)NCc2ccc(Cl)cc2)C(C)C)c1 | 0.7 | 0.06 | -9.8* | 29 | 97* | 0
CCN1CCN(c2nc3c(c(=O)n(C)c(=O)n3C)n2CCSc2nccc(C)n2)CC1 | 1 | 0.84 | -0.12 | -2 | 8 | 0.9
Cc1cc(C)c(C#N)c(Oc2ccc(O)cc2)n1 | 0.7 | · | -0.79 | 26 | 65* | 0.4
SMILES | CYP2C19 act | Pyk2 oligo antag | Cav32 inh | CYP2C19 inh | CYP2C9 inh | CYP2C9 activ
CC(C)Oc1ccc(Cl)cc1Nc1nc(NCCO)nc(N2CCCC2)n1 | · | · | 1 | · | · | ·
Cc1cc(NC(=O)c2cccc(S(=O)(=O)N3CCCCCC3)c2)n(-c2ccccn2)n1 | 0.7 | -0.19 | 1.9 | 26 | 29 | 0.7
CCS(=O)(=O)N1CCCC(C(=O)NCCN(C)Cc2ccccc2)C1 (stereo not drawn) | 1 | -0.58 | 0.54 | -1 | 0 | 1
Cc1ccc(Cn2c(C3CCCN3c3nc(C)cs3)nc3cc(C(=O)NCCCO)ccc32)cc1 (stereo not drawn) | · | · | 0.38 | · | · | ·
CCOC(=O)C1CCCN(C(=O)c2cc3c(C)nc4ccccc4c3o2)C1 (stereo not drawn) | 0.8 | -0.59 | -0.39 | 22 | -2 | 1
CCOc1ncccc1C(=O)OCC(=O)Nc1c(C)cc(C)cc1C | 0.4 | 0.19 | 0.64 | 60* | 44 | 0.6
CCc1nc(OCC(=O)c2ccccc2)c(C#N)c2c1COC(C)(C)C2 | 0.5 | -1 | 0.11 | 47 | 28 | 0.7
COc1ccc(S(=O)(=O)N2CCCN(CCC(=O)Nc3cccc(C(F)(F)F)c3)CC2)cc1 | 0.5 | 0.55 | -4.6* | 49 | -6 | 1.1
COc1ccccc1N1CCN(C(c2cccs2)C(C)NS(=O)(=O)c2ccccc2)CC1 (stereo not drawn) | 0.3 | · | -3 | 72* | 86* | 0.1
CCC1(CC)C(=O)C(C)(C)C(=O)OC1c1ccccn1 (stereo not drawn) | 0.7 | 0.9 | · | 33 | 60* | 0.4
CCOc1ccc(N2CC(C(=O)OCC(=O)NCc3ccccc3)CC2=O)cc1 (stereo not drawn) | 0.8 | 1.1 | 1.6 | 16 | 39 | 0.6
Cc1cc(N2C3CCC2CC(O)(c2ccc(F)cc2)C3)nc(-c2ccccc2)n1 (stereo not drawn) | 0.1 | -3.1* | -1.7 | 94* | 100* | 0
C=CCn1nnc2sc3c(c2c1=O)CCC(C)C3 (stereo not drawn) | 0 | 1.4 | -0.11 | 97* | 49 | 0.5
COc1cccc2oc(-c3ccco3)cc(=O)c12 | · | · | -0.35 | · | · | ·
CC(NC(=O)c1ccc(S(=O)(=O)N(C)C)cc1)c1ccccc1 (stereo not drawn) | 0.5 | 2 | 0.26 | 46 | 54* | 0.5
CCCN(CC1CC1)C(=O)COC(=O)c1[nH]c(C)c(C(=O)OCC)c1C | 0.4 | 0.07 | -2.3 | 60* | 44 | 0.6
COc1cccc(CNC(=O)CCn2c(=O)oc3ccccc32)c1 | 0.4 | 0.74 | · | 58* | -21 | 1.2
Cn1nc(C(F)(F)F)c(/C=N/OC(=O)c2ccccc2Cl)c1SCc1ccc(Cl)cc1 | 0.5 | -0.64 | -5* | 54* | 77* | 0.2
Cc1cc2n(n1)C(c1ccc3c(c1)OCO3)Nc1c(C)cccc1-2 (stereo not drawn) | 0 | -0.64 | -3.3 | 98* | 92* | 0.1
CCC(c1c(C)[nH]oc1=O)c1c(C)[nH]oc1=O | 1 | 0.3 | 0.14 | 0 | 10 | 0.9
Cc1ccc2c(c1)C(O)(CC(=O)c1ccc3c(c1)OCO3)C(=O)N2 (stereo not drawn) | 0.4 | -0.5 | 0.13 | 58* | 22 | 0.8
C=CCNc1nnc(SC2CC(=O)N(c3ccc(OCCC)cc3)C2=O)s1 (stereo not drawn) | 0.9 | 0.9 | 3.3* | 12 | 14 | 0.9
CC(C)Cn1c(CN2CCN(c3ccccc3F)CC2)nc2c1c(=O)[nH]c(=O)n2C | · | · | 1.1 | · | · | ·
CC(C)n1c(SCC(=O)Nc2ccccc2)nc2c1c(=O)n(C)c(=O)n2C | · | -0.37 | 0.86 | · | · | ·
CC(C)CC(C(=O)NC1CCCC1)N(Cc1cccs1)C(=O)c1snc(C(N)=O)c1N (stereo not drawn) | · | -2.1 | -2.7 | · | · | ·
O=C(NC12CC3CC(CC(C3)C1)C2)c1cncc(O)c1 | 0.9 | 1.1 | -0.17 | 14 | 13 | 0.9
N#CC(C#N)=C1NC2(CCCC2)Cc2ccccc21 | · | 0.35 | · | · | · | ·
